46 sequences from paper PMC6602471 can be followed below.

Over roughly 1,300 sequences, “log fluorescence intensity” has its median near 8.3; the highest 2% begin near 12. What follows is part of a selection rich in the highest values, with near analogues and random picks from the rest.

This assay deals with T1, ETS1 (Homo sapiens, UniProt P14921 1-441).
T1 sequence: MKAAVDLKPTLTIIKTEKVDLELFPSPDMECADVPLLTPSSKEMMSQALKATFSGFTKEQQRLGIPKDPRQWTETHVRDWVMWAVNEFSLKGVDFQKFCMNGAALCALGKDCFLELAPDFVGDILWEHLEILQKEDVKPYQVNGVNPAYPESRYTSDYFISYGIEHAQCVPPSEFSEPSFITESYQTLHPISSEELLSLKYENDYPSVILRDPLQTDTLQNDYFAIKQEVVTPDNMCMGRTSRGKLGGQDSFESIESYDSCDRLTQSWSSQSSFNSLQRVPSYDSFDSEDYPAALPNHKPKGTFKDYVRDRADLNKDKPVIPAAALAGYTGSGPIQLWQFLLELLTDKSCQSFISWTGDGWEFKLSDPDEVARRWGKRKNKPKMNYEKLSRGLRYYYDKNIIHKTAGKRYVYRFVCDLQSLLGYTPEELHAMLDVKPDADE
Nature of the assay: custom PBM; custom protein-binding microarray; buffer, salt, pH and temperature not stated; high values mean tight binding. The following applies: dsDNA, one strand shown.
With “GGAAAAAGGCCCAGGGTAACACGGGAAGTGGGCTTAGTCTTGATTCGCTTGACGCTGCTG”, the binding signal was 8.49 log fluorescence intensity.
The value for “GGGAAGTGTCGTAAACGTCGGATATCCGGTTCTTCTGTCTTGATTCGCTTGACGCTGCTG” was 11.9 log fluorescence intensity; that for “CGGAAGTGTCGTAAACGTCGGATATCCGGTCCTTCTGTCTTGATTCGCTTGACGCTGCTG” was 12.1 log fluorescence intensity.
“CGGAAGTGTCGTAAACGTCGGATATCCCGTTCTTCTGTCTTGATTCGCTTGACGCTGCTG”: the binding signal is 8.7 log fluorescence intensity.
With “GCTGCTGCGGTGCATACCCCACCGGATGTGACCCCAGTCTTGATTCGCTTGACGCTGCTG”, the binding signal was 10.1 log fluorescence intensity.
Consider “TGTCGGGTAAGGGCATGTAGATCACGTGAATGAAAAGTCTTGATTCGCTTGACGCTGCTG”, for which the binding signal was 8.41 log fluorescence intensity.
In the case of “CGGAAGTGTCGTAAACGTCGGATATCCGGTTATTCTGTCTTGATTCGCTTGACGCTGCTG”, the binding signal was 12.1 log fluorescence intensity.
Next, “GATTAATTTCCGCCCTTATTCGCACGTGCCATAACAGTCTTGATTCGCTTGACGCTGCTG”: 13.9 log fluorescence intensity; “GCTGCTGCGGTGCATACCCCACCGGATGTGACCCTGGTCTTGATTCGCTTGACGCTGCTG”: 10.1 log fluorescence intensity.
For the sequence “CGGAAGTGTCGTAAACGTCGGATATCCAGTTCTTCTGTCTTGATTCGCTTGACGCTGCTG”, the binding signal was 8.64 log fluorescence intensity.
In the case of “CGGAAGTGTCGAAAACGTCGGATATCCGGTTCTTCTGTCTTGATTCGCTTGACGCTGCTG”, the binding signal was 12 log fluorescence intensity.
With “GGAAAAAGGCACAGGGTAACACCGGAAGTGGGCTTAGTCTTGATTCGCTTGACGCTGCTG”, the binding signal was 12.1 log fluorescence intensity.
As for “CGGAAGTGTCGCAAACGTCGGATATCCGGTTCTTCTGTCTTGATTCGCTTGACGCTGCTG”, the binding signal is 12 log fluorescence intensity.
The value for “CCGAAGTGTCGTAAACGTCGGATATCCGGTTCTTCTGTCTTGATTCGCTTGACGCTGCTG” was 12 log fluorescence intensity; that for “GGAAAAAGGCCCAGCGTAACACCGGAAGTGGGCTTAGTCTTGATTCGCTTGACGCTGCTG” was 11.9 log fluorescence intensity; that for “GCAAAAAGGCCCAGGGTAACACCGGAAGTGGGCTTAGTCTTGATTCGCTTGACGCTGCTG” was 11.9 log fluorescence intensity.
For the sequence “GCTGCTGCTGTGCATACCCCACCGGATGTGACCCCGGTCTTGATTCGCTTGACGCTGCTG”, the binding signal is 9.42 log fluorescence intensity.
The value for “TAAAGGGAAGACGGTTGTAGTAGTTCCGGGTATTAAGTCTTGATTCGCTTGACGCTGCTG” was 8.81 log fluorescence intensity; that for “TGTCGGGTAAGGGAATATAGATCACGTGAATGAAAAGTCTTGATTCGCTTGACGCTGCTG” was 8.36 log fluorescence intensity; that for “CGGAAGTGTCGTAAACGTCGGAGATCCGGTTCTTCTGTCTTGATTCGCTTGACGCTGCTG” was 8.83 log fluorescence intensity.
Next, “GTCTATAGGATCCCATCCAACACACGTGTTAAAATGGTCTTGATTCGCTTGACGCTGCTG”: 8.42 log fluorescence intensity.
“GGAAAAAGGCCCAGGGTAACACCGGAAGTGGGCATAGTCTTGATTCGCTTGACGCTGCTG”: the binding signal is 12 log fluorescence intensity.
In the case of “TCCGGCTAACAGCTCCACCCACTTCAGGCCTTGTAGGTCTTGATTCGCTTGACGCTGCTG”, the binding signal is 8.32 log fluorescence intensity.
Next, “TGGAAGTGTCGTAAACGTCGGATATCCGGTTCTTCTGTCTTGATTCGCTTGACGCTGCTG”: 11.9 log fluorescence intensity; “GATTAATTTCTGCCCTTTTTCGCACGTGCCATAACAGTCTTGATTCGCTTGACGCTGCTG”: 8.42 log fluorescence intensity.
The value for “TAAAGGGAAGACGATTGTGGTAGTTCCGGGTATTAAGTCTTGATTCGCTTGACGCTGCTG” was 8.5 log fluorescence intensity; that for “CGGAAGTGTCGTAAACGTCGGTTATCCGGTTCTTCTGTCTTGATTCGCTTGACGCTGCTG” was 9.21 log fluorescence intensity.
The value for “GCTGCTGCGGTGCATACCCCACCGGATGTGACCCGGGTCTTGATTCGCTTGACGCTGCTG” was 10.2 log fluorescence intensity; that for “GCTGCTGCGGTGTATACCCCACCGGATGTGACCCCGGTCTTGATTCGCTTGACGCTGCTG” was 10.1 log fluorescence intensity; that for “GCTGCTGCGGTGCATACCCCACCGGATGTGACCGCGGTCTTGATTCGCTTGACGCTGCTG” was 10.5 log fluorescence intensity.
Turning to “TCCGGCTACCAGCTCCACCCACTTCCGGCCTTGTAGGTCTTGATTCGCTTGACGCTGCTG”, the binding signal is 13.1 log fluorescence intensity.
“TAAAGGGAAGACGGTTGTGGTAGTTCCGGGTATCAAGTCTTGATTCGCTTGACGCTGCTG”: the binding signal was 8.76 log fluorescence intensity.
On to “GCTGCTGCGGTGCATACCCCACCGGATGTAACCCCGGTCTTGATTCGCTTGACGCTGCTG”, for which the binding signal was 10 log fluorescence intensity.
Regarding “GCTGCTACGGTGCATACCCCACCGGATGTGACCCCGGTCTTGATTCGCTTGACGCTGCTG”, the binding signal is 10.3 log fluorescence intensity.
“CTGGGACTTGACCCGACTCTGCCACGTGGGTCGTTTGTCTTGATTCGCTTGACGCTGCTG”: the binding signal is 8.49 log fluorescence intensity.
The value for “GAAAGGGAAGACGGTTGTGGTAGTTCCGGGTATTAAGTCTTGATTCGCTTGACGCTGCTG” was 8.75 log fluorescence intensity.
For the sequence “CGGAAGTGTCGTAAACGTCGGATGTCCGGTTCTTCTGTCTTGATTCGCTTGACGCTGCTG”, the binding signal was 9.65 log fluorescence intensity.
The value for “CGGAAGTGTCGTAAACGTCGGAAATCCGGTTCTTCTGTCTTGATTCGCTTGACGCTGCTG” was 9.71 log fluorescence intensity.
The value for “GGAAAAAGGCCCAGGGTAACACCGGAAGTGGGCTGAGTCTTGATTCGCTTGACGCTGCTG” was 11.9 log fluorescence intensity; that for “GATTAATTTCTGCCCTTATTCGAACGTGCCATAACAGTCTTGATTCGCTTGACGCTGCTG” was 8.42 log fluorescence intensity.
Take “TCCGGCTACCAGCTCCACCCACTTCAAGCCTTGTAGGTCTTGATTCGCTTGACGCTGCTG”: the binding signal is 8.4 log fluorescence intensity.
The value for “CGGAAGTGTCGGAAACGTCGGATATCCGGTTCTTCTGTCTTGATTCGCTTGACGCTGCTG” was 12.8 log fluorescence intensity; that for “CAGCATAGGACTTCTTCACTGAAGCAATTGATAACCGTCTTGATTCGCTTGACGCTGCTG” was 8.32 log fluorescence intensity.
The value for “TGTCGGGTAAGGGTATGTAGATCACGTGAATGAAAAGTCTTGATTCGCTTGACGCTGCTG” was 8.34 log fluorescence intensity; that for “GAAAAAAGGCCCAGGGTAACACCGGAAGTGGGCTTAGTCTTGATTCGCTTGACGCTGCTG” was 12.1 log fluorescence intensity.
With “CAGCATAGGACTTCTTCCCTGAAGCAATTGATAACGGTCTTGATTCGCTTGACGCTGCTG”, the binding signal was 8.34 log fluorescence intensity.
